Assay outcomes deposited in PubChem BioAssay by Broad Institute.
A selection: hits, their analogues and other compounds. The true share with any hit is near 3.1%.
Rtt109 HAT inh: inhibitors of C. albicans Rtt109/Vps75 HAT, primary screen, biochemical, ThioGlo CoA-SH fluorescence, plate reader | purified Rtt109/Vps75, 4 h | AID 540336, 2011 | 0.16% of 330,000 active | inhibition, % at 34.9 µM;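 active = inhibition of at least 50% in every replicate; inconclusive = best replicate reaches 50% inhibition but some replicates fall short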
Target sequence (Q5AAJ8 whole entry, looked up): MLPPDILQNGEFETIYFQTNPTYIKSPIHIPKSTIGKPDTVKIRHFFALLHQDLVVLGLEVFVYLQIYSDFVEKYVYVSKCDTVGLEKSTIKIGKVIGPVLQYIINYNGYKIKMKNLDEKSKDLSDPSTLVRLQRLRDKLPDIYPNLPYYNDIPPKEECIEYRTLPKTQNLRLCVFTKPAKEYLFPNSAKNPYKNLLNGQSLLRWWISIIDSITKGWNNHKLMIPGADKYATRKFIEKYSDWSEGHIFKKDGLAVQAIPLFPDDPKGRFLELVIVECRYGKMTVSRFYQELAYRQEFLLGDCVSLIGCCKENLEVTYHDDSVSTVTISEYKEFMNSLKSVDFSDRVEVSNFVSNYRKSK
MITF act: activators of MITF-driven TRPM1 promoter reporter, primary screen, cell-based, SK-MEL-5, luciferase, single point; SK-MEL-5 TRPM1-promoter luciferase, 24 h; % of positive control, neutral wells = 0; activation, % at 12.5 µM; 0.75% of 300,000 active; AID 588334, 2011;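 active = mean activation of at least 80% with every replicate also reaching 80%; inconclusive = mean reaches 80% but some replicate falls short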
C2C12 statin: suppressors of statin myotoxicity in C2C12 myotubes, primary screen, cell-based, single point, plate reader. C2C12 myotubes + simvastatin, ATP luminescence, 48 h; scaled: DMSO 0, geranylgeraniol control 100. rescue of ATP level, % at 7.49 µM. 0.78% of 330,000 active;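 active = mean ATP rescue above about 67%, or every replicate alone reaching that limit, limit read from the data, passing the limit was not always enough; inconclusive = no clear call, values can overlap the other calls; inactive = mean under the limit and some replicate under it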;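 note: myotubes were challenged with 10 µM simvastatin during compound exposure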
Wnt act: Wnt/beta-catenin pathway activators, primary screen, cell-based, plate reader, single point; Wnt/beta-catenin reporter cell assay, activator; activation, % at 9.35 µM; 1.2% of 300,000 active; in the data active = activation above about 30%, passing the limit was not always enough; inconclusive = no clear call, values can overlap the other calls
esBAF inh: Bmi1 luciferase reporter increase in mESCs, primary screen, esBAF inhibitor project, mouse ES cells, Bmi1 luciferase knock-in, single point; 2% of 350,000 active; AID 602393, 2012; 24 h; 100% = twice the neutral-well signal; reporter increase, % at 12.5 µM; in the data active = activation above about 40%; inconclusive = no clear call, values can overlap the other calls;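 note: a rise in the Bmi1 reporter signal indicates esBAF inhibition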
Numbers stand for hits; 0 = inactive; ? = inconclusive; - = no result shown.

SMILES	Rtt109 HAT inh	MITF act	C2C12 statin	Wnt act	esBAF inh
C[C@@H]1CN([C@@H](C)CO)C(=O)Cc2cc(N(C)C)ccc2O[C@@H]1CN(C)C(=O)Nc1ccc2c(c1)OCO2	-	-	0	-	0
C[C@H]1CN([C@@H](C)CO)C(=O)Cc2cc(NC(=O)Nc3ccc4c(c3)OCO4)ccc2O[C@@H]1CN(C)C(=O)Nc1ccc(C(F)(F)F)cc1	-	-	0	-	0
O=C(Nc1cccc(Cl)c1)C1CCCN(S(=O)(=O)c2ccc(F)cc2)C1 (stereo not given)	0	0	125.2	-	0
COc1ccc(-n2nc(C(=O)NCC(=O)N3CCN(c4ccc(F)cc4)CC3)c3ccccc3c2=O)c(OC)c1	0	0	0	0	0
C[C@H](CO)N1C[C@H](C)[C@H](CN(C)C(=O)Nc2ccc(F)cc2)Oc2cc(/C=C/c3ccccc3)ccc2S1(=O)=O	-	-	0	-	0
Cc1ccc(S(=O)(=O)N(C)C[C@@H]2Oc3ncc(Br)cc3C(=O)N([C@@H](C)CO)C[C@H]2C)cc1	-	-	0	-	0
CCOC(=O)c1cccc(-c2ccc(C=O)o2)c1	0	0	0	0	0
N#Cc1cccc(NC(=O)Nc2cccs2)c1	0	0	0	0	0
C/C=C/c1ccc2c(c1)O[C@H](CN(C)Cc1cccc(F)c1)[C@@H](C)CN([C@H](C)CO)S2(=O)=O	-	-	0	-	0
COc1ccc(C2CC(C)(c3ccc(OC)cc3)Nc3ccccc3N2)cc1 (stereo not given)	0	-	0	49	?
COc1ccc(S(=O)(=O)N(C)C[C@@H]2OCCCC[C@@H](C)Oc3ccc(NC(=O)Nc4cccc5ccccc45)cc3C(=O)N([C@@H](C)CO)C[C@H]2C)cc1	-	-	-	-	0
Cc1cc(C(=O)Nc2ccc3c(c2)OCO3)no1	0	106	0	0	?
C[C@@H]1CN([C@H](C)CO)C(=O)Cc2cc(NC(=O)c3ccncc3)ccc2O[C@@H]1CN(C)CC1CC1	-	-	0	-	0
Cc1noc(C)c1S(=O)(=O)N(C)C[C@@H]1Oc2c(NS(=O)(=O)c3cn(C)cn3)cccc2C(=O)N([C@H](C)CO)C[C@H]1C	-	-	0	-	0
O=C1c2ccccc2-n2c1nc1ccccc1c2=O	0	-	0	0	45
Cc1cnc(C(=O)Nc2ccc3c(c2)CCC3)cn1	0	-	0	-	0
O=C(O)c1ccc(-n2ncc3c2/C(=C/c2cccc([N+](=O)[O-])c2)CC3)cc1	0	138	-	?	-
C[C@H](CO)N1C[C@H](C)[C@H](CN(C)C(=O)Nc2ccccc2)OCCCC[C@H](C)Oc2ccc(NC(=O)Nc3ccc4c(c3)OCO4)cc2C1=O	-	-	0	-	49.3
Cn1c(-c2ccccc2)cc2ccccc21	0	0	0	0	0
C[C@@H]1CCCCO[C@@H](CN(C)C(=O)Nc2cccc3ccccc23)[C@H](C)CN([C@H](C)CO)C(=O)c2cc(NC(=O)Cc3ccccc3)ccc2O1	-	-	0	-	0
CC(C)NC(=S)N/N=C/c1sc(N2CCCCC2)nc1-c1cccs1	0	0	0	-	67
Cc1nc(-c2cc(-c3ccc(Cl)cc3)no2)cs1	0	0	-	35.6	-
Cc1ccc(CNc2cccnc2)cc1	0	0	0	0	58
Cc1ccc(NC(=O)C2Cc3ccccc3CN2C(=O)c2ccco2)cc1S(=O)(=O)N(C)C (stereo not given)	0	0	0	0	0
COc1ccc(OC)c(NC(=O)CSc2nnc(C3CCCCC3)n2-c2ccccc2)c1	0	0	0	57	0
SMILES	Rtt109 HAT inh	MITF act	C2C12 statin	Wnt act	esBAF inh
O=C(/C=C/Nc1cccc(C(F)(F)F)c1)c1ccc(Oc2ncccn2)cc1	0	0	0	-	49
COc1ccc(S(=O)(=O)Nc2ccc3c(c2)C(=O)N([C@@H](C)CO)C[C@@H](C)[C@@H](CN(C)C(=O)C2CCCCC2)OCCCC[C@H](C)O3)cc1	-	-	-	-	0
CC(C)(C)N1CC(COc2ccccc2)OC1=O (stereo not given)	0	-	0	0	62
Cc1cccc(Nc2cc(C)c3c(O)cccc3n2)c1C	0	0	0	0	60.3
CCOC(=O)C1CCCN(C(=O)c2ccc3oc(Cc4ccccc4)nc3c2)C1 (stereo not given)	0	0	0	0	70
COc1ccc(NC(=O)N[C@H]2C=C[C@H](CC(=O)NC3CCCCC3)O[C@@H]2CO)cc1	-	-	0	-	0
O=C(CCl)Oc1ccc2occ(C(=O)c3cccs3)c2c1	0	0	0	-	93
C[C@H](CO)N1C[C@H](C)[C@@H](CN(C)Cc2ccc(-c3ccccc3)cc2)Oc2ccc(NC(=O)Cc3cn(C)c4ccccc34)cc2CC1=O	-	-	102	-	0
CC1([N+](=O)[O-])COC(c2cccc3ccccc23)OC1 (stereo not given)	-	-	0	0	0
CCOC(=O)c1cn[nH]c1NC(=S)Nc1ccc(Cl)cc1	-	-	0	35.6	0
